# Screens as filed in PubChem.
# In the library only some 3.2% were active in any assay of this set; here they are far more common.
# A549 viability: A549 cytotoxicity, counter-screen for Nrf2 inhibitors | A549 ARE-Fluc cells, CellTiter-Fluor viability, 18-24 h | Potency, µM (doses to about 46 µM), most hits filed as inhibitors | hit rate 0.16% among 390,000 | AID 504648
#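 A549 ARE-Fluc cells in 5% FBS OPTI-MEM, 5000 cells/well, rested 2 h then exposed to compounds in concentration-response for 18-24 h at 37 °C. Viability by CellTiter-Fluor fluorescence (Ex 405/Em 525) after 30 min; luciferase luminescence (BugLite, 15 min, RT) read afterwards.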
# IL2 activator: activators of IL-2; IL-2 activation reporter assay, cell-based qHTS; stimulated with anti-CD3/CD4/CD28 beads; in transgenic mouse T cells; activation, % (series mostly up to about 46 µM); AID 652025; hit rate 0.065% among 360,000; in the data active = activation above about 50%; inconclusive = mostly about 30% to 49%
#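 Readout is EGFP and DsRed signal by fluorescent plate cytometry after 18 h at 37 degrees C. Transgenic mouse T cells (750/well) received compound for 60 min before bead stimulation (anti-CD3, anti-CD4, anti-CD28); memory T cells served as non-tolerant control.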
# p53 reactivation: restores transcriptional activity of mutant p53; H1299 p53-A138V BP100-luciferase reporter, luminescence, 24 h; Potency, µM (highest dose often 92.2 µM), usual class: activators; hit rate 0.063% among 320,000; AID 504706; also: nearly all actives have a fitted effect of over 45% in size
#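 p53-null H1299 cells stably carrying temperature-sensitive p53-A138V and a BP100-luciferase reporter were pinned with compounds (4-point, 1:5 series) and held 24 hrs at 37 deg C. Luminescence was read 10 min after detection reagent.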
# BRCA1 expr up: activators of BRCA1 expression | MCF7-BRCA1-FFLuc reporter, luminescence, 48 h; response scale: scaled: vehicle 0%, 10 µM genistein 100% | Potency, µM (doses to about 46.1 µM), actives largely listed as activators | hit rate 1.1% among 380,000; also: nearly all actives have a fitted effect of over 80% in size
#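 Quantitative HTS in MCF7 cells stably reporting BRCA1 expression via firefly luciferase. Compound treatment lasts 48 h at 37 °C in phenol-red free MEM. Activation is expressed relative to genistein at 10 microM and DMSO.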
# Nrf2 ARE act: activates Nrf2 signaling | AREc32 ARE-luciferase reporter (MCF7-derived line), luminescence, 24 h | AID 624171 | hit rate 0.31% among 410,000 | Potency, µM (series often up to 46.1 µM), hits mostly activators; also: nearly all actives have a fitted effect of over 65% in size
#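 Luciferase luminescence (Steady-Glo, 30 min at room temperature) served as the read-out of ARE activation in AREc32 cells treated with compounds for 24 hr at 37 deg C.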
# Nrf2 inh: inhibitors of Nrf2 signaling; AID 504444; hit rate 2.1% among 360,000; Potency, µM (series often up to 46 µM), actives largely listed as inhibitors; A549 ARE-Fluc reporter, luciferase luminescence, 18-24 h; also: nearly all actives have a fitted effect of over 60% in size
#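 A549 ARE_Fluc cells, 5000/well, 5% FBS OPTI-MEM; compounds in dose-response, 18-24 h at 37 °C/5% CO2; CellTiter-Fluor viability read (Ex 405/Em 525), then BugLite luciferase luminescence = Nrf2 activity.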
# Numbers stand for hits; 0 = inactive; ? = inconclusive; - = not tested or not shown; [ ] = another dose, or the depositor's remark. Unless noted, calls follow the shape of the dose curve; as a rule, active = well fitted curve in the direction sought with a large enough effect; inconclusive = small, poorly fitted or top-dose-only effect, or another doubt; inactive = no such curve, though single readings can be large; an effect the other way counts as inactive or inconclusive.
SMILES,A549 viability,IL2 activator,p53 reactivation,BRCA1 expr up,Nrf2 ARE act,Nrf2 inh
Cc1cccc(N2C(=O)C(CC(=O)Nc3cccc(F)c3)N(Cc3cccs3)C2=O)c1 (stereo unspecified),0,-,-,-,0,0
CCOC(=O)c1cc(-c2cccs2)nc2c1c(C)nn2-c1ccccn1,0,0,0,0,0,23µM
COc1cccc(C2c3c(ncn(-c4ccc(-c5ccccc5)cc4)c3=N)Oc3ccc4ccccc4c32)c1 (stereo unspecified),0,-,-,-,-,?
Cc1ccc(-n2nnc(-c3cccnc3)n2)cc1,0,0,-,?,0,0
O=C(CSc1cn(CC(=O)N2CCCCC2)c2ccccc12)NCc1ccccc1,0,-,-,-,0,0
Cc1ccc(CC(=O)Nc2ncc([N+](=O)[O-])s2)cc1,0,0,0,?,0,?
CCCCNS(=O)(=O)c1ccc(S(=O)(=O)NCc2ccncc2)cc1,0,0,0,0,0,7.3µM
Cc1csc(NC(=O)c2cc3ccccc3o2)n1,0,0,?,0,0,0
CN(CC(=O)Nc1c(Cl)cccc1Cl)C(=O)c1ccccc1SCC(=O)N1CCCC1,0,0,0,0,0,0
O=[N+]([O-])c1ccc(O)c2cccnc12,0,0,0,0,0,0
CC1CCc2nc3ncn(CC(=O)Nc4cccc(C#N)c4)c(=O)c3cc2C1 (stereo unspecified),0,-,-,-,0,-
N#C/C(=C\c1cccc([N+](=O)[O-])c1)c1ccccn1,0,0,0,0,3.5µM,0
O=C(Nc1ccc2c(c1)OCO2)Nc1ccc(Br)cn1,0,0,?,2.82µM,0,-
O=C(NCc1cccs1)c1ccc(Cn2c(SCc3ccccc3)nc3cccnc32)cc1,?,-,-,-,0,26µM
CC(=O)c1c(C)oc2ccc(N(C(=O)c3ccncc3)S(=O)(=O)c3ccc(F)cc3C)cc12,0,-,-,-,0,?
c1ccc(-n2nnc(-c3cccnc3)n2)cc1,0,0,?,7.94µM,0,?
O=C(Cn1c(=O)n(-c2ccccc2)c(=O)c2ccc(C(=O)NCc3ccc4c(c3)OCO4)cc21)Nc1ccc(Br)cc1,0,-,-,0,0,0
N#C/C(=C/c1ccc(N2CCCCCC2)o1)c1cccc(F)c1,?,0,0,?,13µM,-
COC(=O)c1c(NC(=O)CN2C(=O)NC3(CCCCC3C)C2=O)sc2c1CCC2 (stereo unspecified),0,0,0,0,0,16µM
COc1cc(NC(=O)c2nn(C)c3c2COc2ccccc2-3)cc(OC)c1OC,0,-,-,-,0,?
Cc1c(NC(=O)/C(C#N)=C/c2ccc(-c3ccc(Cl)cc3)o2)c(=O)n(-c2ccccc2)n1C,23µM,0,0,0,0,?
Fc1cccc(CNc2ncnc3cc(Cl)ccc23)c1F,0,0,0,0,0,18µM
Cc1ccc2c(=O)cc(C(=O)Nc3ccc(S(=O)(=O)N(C)Cc4ccccc4)cc3)oc2c1C,0,-,-,-,0,0
Cn1ncc(N=Cc2c(O)ccc3ccccc23)c1C(=O)Nc1cccc(Cl)c1,0,247.0,0,0,0,0
Fc1ccc(-c2cn3cc(Cc4ccc(Cl)cc4)sc3n2)cc1,0,-,-,4.47µM,0,?
SMILES,A549 viability,IL2 activator,p53 reactivation,BRCA1 expr up,Nrf2 ARE act,Nrf2 inh
Cc1ccc(NS(=O)(=O)c2cccc(C(=O)NCC3CCCO3)c2)cc1 (stereo unspecified),0,0,0,0,0,21µM
O=C1CCCC2=C1C1(CCS(=O)(=O)C1)N=C(Nc1nc3ccccc3o1)N2 (stereo unspecified),0,-,-,-,-,?
Cn1ccsc1=NC(=O)c1ccc(Cl)cc1,0,0,0,0,0,?
N#Cc1c(N2CCSCC2)nsc1-c1ccccc1Cl,0,0,?,11µM,0,0
CC(C)CNc1ncnc2oc(-c3ccco3)c(-c3ccco3)c12,0,-,-,0,-,16.4µM
CC(=O)Nc1ccc2nc3ccccc3nc2c1,0,0,0,5.62µM,0,?
COC(=O)c1c(C)oc2ccc(N(C(=O)c3ccncc3)S(=O)(=O)c3ccc4ccccc4c3)cc12,0,0,0,0,0,23µM
CC(C)C(=O)Nc1cccc(-c2nc3ncccc3o2)c1,0,0,0,0,0,0
O=C(CSc1nc(-c2ccc(F)cc2)[nH]c1-c1ccccc1)Nc1ccccc1,0,-,-,-,0,20.6µM
Cc1ccccc1-n1ncc2c(SCC(=O)N3c4ccccc4CC3C)ncnc21 (stereo unspecified),0,0,0,0,0,?
Cc1cc(N)n2ncc(-c3ccc(Cl)cc3)c2n1,0,0,?,0,0,?
O=C(CSc1ncccc1C(=O)Oc1ccccc1Cl)Nc1ccccc1Cl,0,-,-,11.2µM,0,?
Oc1ccc(/C=N/Nc2nc(N3CCCCCC3)nc(N3CCCCCC3)n2)c(O)c1,0,0,0,0,0,15µM
COc1ccc(NC(=O)n2nc(OC(=O)c3cccs3)cc2N)cc1,0,0,0,13µM,0,0
CCc1ccc(/C=C/c2c([N+](=O)[O-])c(=O)n(C)c(=O)n2C)cc1,?,0,0,0,?,13µM
O=C(Nc1ccc2c(c1)CCC2)c1ccccc1Br,0,0,?,?,0,?
COc1ccc(C(C#N)=C2C=C(Cl)C(=NO)C=C2Cl)cc1,-,0,-,0,11µM,-
Cn1cc(C(=O)c2ccc(Cl)cc2Cl)cc1C(=O)N/N=C(\N)COc1ccc(Cl)cc1Cl,?,0,0,0,0,20.6µM
O=C(NCC1CCCO1)c1ccccc1 (stereo unspecified),0,0,-,0,0,0
Cc1ccc(N2C(=O)c3ccccc3C2Nc2ccc(S(=O)(=O)N3CCCCC3)cc2)nc1 (stereo unspecified),0,0,0,0,0,?
